Molecular target: QSOX1
Assay: pooled miR-30 sensor sort-seq; sequence = guide strand
Details: shRNA
Further: reference of the scale not given here.

Sequence	sensor-assay potency score (higher = more potent)
TTCCGGAACAGCAGGTAGCAAG	-1.46
TTGTGGCTAGACCAGAGCCAGA	-1.92
TAGCGCAGTCTCGGCAGCCGAA	-1.38
TAAGCGGTATAGAAGGACCTGG	-0.156
TTTGTGCTGGGACAGGTCCAGA	-1.47
TACTCTTCGTTATTTCTCGCAA	-0.156
TTGAAGAACCTCACAGTCGGGA	0.0825
TTATTTCTCGCAAAGAATCCAT	-0.0879
TATTTCTCGCAAAGAATCCATC	-1.27
TACATTTTGCCGAGCTGCCTGC	-0.913
TTGAAGTCTCTGCAGACTGCAC	-0.833

Molecular target: RAB11A
Assay: as above
Details: shRNA

Sequence	sensor-assay potency score (higher = more potent)
TACATTTGTAGAGTCTAGGGCC	0.146
TATTGTTTTTCCATCAACCTGG	0.22
TTATAGCTCGATATCGCTCTTG	-0.642
TTGTCTGAAAAGCAGCTTCTAC	-1.05
TATAGCTCGATATCGCTCTTGC	0.186
TTTCAATGAATGACAAACCATT	-1.27
TATATTTAAATCTCAGACCTGG	0.396
TTCATCTGTAGGAACTGCCCTG	0.239
ATGAATAGGAACCACATTGTTG	-1.36

— the OligoGym collection
